Growth data for 9 compounds are collected here from PubChem BioAssay (NCI).

The panel holds about 83,000 compounds, 20% with a hit somewhere; the sample as a whole holds those more often.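 Step 1: grow cells in 96-well plates. Step 2: add test compound at a single concentration. Step 3: incubate 48 h. Step 4: record percent growth.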 A number with no mark means an inactive call. Calls of active or inactive are those of the source. Rule for the calls: active = growth percent below 10; inactive = the rest.

Some test systems named below: NCI-H23 lung; NCI-H226 lung; NCI-H322M lung; HOP-62 NSCLC; NCI-H460 lung; HOP-92 NSCLC; A549/ATCC NSCLC; 786-0 renal; COLO 205 colon; DU-145 prostate; K-562 leukemia; MALME-3M melanoma; MDA-MB-231 breast; RXF 393 renal; SF-268 CNS; SF-295 CNS; SF-539 CNS; UACC-257 melanoma; M14 melanoma.
Holding throughout (test): NCI-60 one-dose screen, 48 h (100 = growth as untreated, 0 = no growth, -100 = all killed)
What all share (settings): 10 µM unless noted

`CN(C)c1ccc(-c2nc3ncc(Br)cc3o2)cc1`: the growth with NCI-H23 lung is 87.5%; with NCI-H226 lung, 97.9%; in the test on NCI-H322M lung, 90.2%; with HOP-62 NSCLC, 91.9%; in the test on NCI-H460 lung, 109%; in the test on HOP-92 NSCLC it was 61.8%. In addition, the growth in the test on A549/ATCC NSCLC was 103%; with 786-0 renal it was 86.5%; with COLO 205 colon, 81.3%; in the test with DU-145 prostate it was 99.8%; in the test with K-562 leukemia, 81.5%; in the test with MALME-3M melanoma it was 118%. Besides, the growth with MDA-MB-231 breast was 90.2%; in the test on RXF 393 renal, 83.8%; with SF-268 CNS, 114%; in the test on SF-295 CNS it was 109%; in the test on SF-539 CNS, 91.4%; with UACC-257 melanoma, 104%. The growth in the test on M14 melanoma was 97.6%.
Regarding `COc1ccc(-c2cnc(SCC(=O)Nc3ccc(-c4nc5ccccc5s4)cc3)n2-c2ccc(OC)cc2)cc1`, the growth was 101% in the test on NCI-H23 lung; 105% in the test on NCI-H226 lung; 102% in the test on NCI-H322M lung; 106% with HOP-62 NSCLC; 110% with NCI-H460 lung; 93.6% in the test with HOP-92 NSCLC. Further, the growth is 101% with A549/ATCC NSCLC; 102% in the test with 786-0 renal; 112% in the test on COLO 205 colon; 120% in the test on DU-145 prostate; 108% in the test with K-562 leukemia; 129% in the test on MALME-3M melanoma. Besides, the growth in the test with MDA-MB-231 breast is 111%; with RXF 393 renal, 121%; with SF-268 CNS it was 100%; in the test on SF-295 CNS it was 113%; in the test with SF-539 CNS, 102%; in the test with UACC-257 melanoma, 116%. Also, the growth in the test on M14 melanoma was 112%.
In the case of `COc1cc(/C=C/c2cc(/C=C/c3ccc(O)c(OC)c3)n(C(=O)Cc3ccccc3)n2)ccc1O`, the growth with NCI-H23 lung was 1.94% (active); with NCI-H226 lung it was 13.7%; with NCI-H322M lung, 9.62% (active); with HOP-62 NSCLC it was 2.82% (active); with NCI-H460 lung, 4.69% (active); in the test with HOP-92 NSCLC, -0.112% (active). Also, the growth in the test on A549/ATCC NSCLC was 4.22% (active); in the test with 786-0 renal, 10.2%; in the test with COLO 205 colon, -64.3% (active); in the test with DU-145 prostate, 17.3%; in the test on K-562 leukemia, 1.69% (active); in the test with MALME-3M melanoma, -0.485% (active). Besides, the growth in the test on MDA-MB-231 breast is 15.2%; in the test on RXF 393 renal, -42.6% (active); in the test on SF-268 CNS, 9.64% (active); with SF-295 CNS, 8.28% (active); with SF-539 CNS it was -23.1% (active); in the test on UACC-257 melanoma it was -5.67% (active). Further, the growth in the test on M14 melanoma is 0.243% (active).
Consider `O=C(Nc1cccc(Cl)c1)Nc1cccc(Cl)c1`, for which the growth in the test with NCI-H23 lung is 35.8%; in the test with NCI-H226 lung it was 81.1%; in the test on NCI-H322M lung it was 79.1%; in the test on HOP-62 NSCLC, 88.2%; in the test with NCI-H460 lung it was 52%; in the test with HOP-92 NSCLC it was 87.6%. Moreover, the growth in the test on A549/ATCC NSCLC was 52.4%; with 786-0 renal, 77.1%; with COLO 205 colon, 89.2%; in the test with DU-145 prostate, 78.6%; in the test on K-562 leukemia it was 19.6%; in the test on MALME-3M melanoma, 68.1%. In addition, the growth in the test with MDA-MB-231 breast was 85.3%; in the test with RXF 393 renal, 132%; in the test on SF-268 CNS, 88.6%; with SF-295 CNS, 24.8%; with SF-539 CNS it was 91.4%; in the test on UACC-257 melanoma, 105%. For the same compound, the growth in the test with M14 melanoma was 75.7%.
As for `O=C1C=CC(=O)N1c1ccccc1N1C(=O)C=CC1=O`, the growth is 115% with NCI-H23 lung; 101% in the test on NCI-H226 lung; 122% in the test on NCI-H322M lung; 94.5% in the test on HOP-62 NSCLC; 111% in the test with NCI-H460 lung; 82.8% in the test on HOP-92 NSCLC. Moreover, the growth is 121% with A549/ATCC NSCLC; 110% in the test on 786-0 renal; 57.7% with COLO 205 colon; 110% with DU-145 prostate; 50.2% in the test on K-562 leukemia; 144% with MALME-3M melanoma. Besides, the growth with MDA-MB-231 breast is 92.6%; with RXF 393 renal it was 111%; in the test with SF-268 CNS it was 97.7%; in the test with SF-295 CNS it was 125%; in the test with SF-539 CNS, 100%; in the test with UACC-257 melanoma it was 115%. The growth in the test on M14 melanoma is 110%.
On to `Nc1nc(Nc2ccccc2SSc2ccccc2Nc2nc(N)nc(-c3cccc(Cl)c3)n2)nc(-c2cccc(Cl)c2)n1`, for which the growth in the test on NCI-H23 lung was 78.6%; in the test on NCI-H226 lung, 82.7%; with NCI-H322M lung, 91.8%; in the test on HOP-62 NSCLC, 7.83% (active); in the test with NCI-H460 lung it was 89.9%; in the test on HOP-92 NSCLC, 105%. The growth is -24.8% (active) with A549/ATCC NSCLC; 99.1% in the test on 786-0 renal; 119% with COLO 205 colon; 97% in the test with DU-145 prostate; 81.9% in the test on K-562 leukemia; 104% with MALME-3M melanoma. Besides, the growth in the test with MDA-MB-231 breast is 74.8%; with RXF 393 renal, 106%; with SF-268 CNS it was 99.9%; in the test with SF-295 CNS, 79.2%; in the test with SF-539 CNS it was 99.6%; in the test with UACC-257 melanoma it was 112%. Further, in the test on M14 melanoma, the growth was 95.4%.
Turning to `COc1ccc2c(c1)CC[C@@H]1[C@@H]2CC[C@]2(C)[C@@H](O)C(=O)C[C@@H]12`, the growth is 102% in the test with NCI-H23 lung; 114% in the test with NCI-H226 lung; 91.3% in the test with NCI-H322M lung; 103% in the test with HOP-62 NSCLC; 102% in the test with NCI-H460 lung; 116% with HOP-92 NSCLC. Further, the growth was 99.6% in the test with A549/ATCC NSCLC; 106% in the test with 786-0 renal; 102% in the test on COLO 205 colon; 104% in the test on DU-145 prostate; 94.2% in the test with K-562 leukemia; 148% in the test on MALME-3M melanoma. Further, the growth was 109% in the test with MDA-MB-231 breast; 134% in the test with RXF 393 renal; 97.1% with SF-268 CNS; 109% in the test on SF-295 CNS; 100% in the test with SF-539 CNS; 106% in the test with UACC-257 melanoma. Besides, in the test with M14 melanoma, the growth is 110%.
Consider `O=C(Nc1ccccc1)c1cc(-n2cnc([N+](=O)[O-])c2)cc(-n2cnc([N+](=O)[O-])c2)n1`, for which the growth is 98.6% in the test on NCI-H23 lung; 86.2% with NCI-H226 lung; 92% in the test on NCI-H322M lung; 102% with HOP-62 NSCLC; 119% in the test on NCI-H460 lung; 49.7% with HOP-92 NSCLC. In addition, the growth in the test with A549/ATCC NSCLC was 87%; in the test on 786-0 renal, 102%; in the test on COLO 205 colon, 97.4%; with DU-145 prostate, 110%; with K-562 leukemia it was 86.5%; with MALME-3M melanoma it was 94.4%. Moreover, the growth with MDA-MB-231 breast is 88.6%; in the test on RXF 393 renal it was -14.6% (active); with SF-268 CNS it was 119%; in the test with SF-295 CNS, 130%; in the test with SF-539 CNS it was 102%; with UACC-257 melanoma, 89.3%. Besides, the growth in the test on M14 melanoma was 94.6%.
As for `C[C@@H]1[C@H]2[C@H](C=C3[C@@H]4CC[C@H]5Cc6nc7c(nc6C[C@]5(C)[C@H]4C[C@@H](O)[C@@]32C)C[C@@H]2CC[C@H]3C4=C[C@@H]5O[C@@]6(CC[C@](C)(CO)O6)[C@@H](C)[C@@]5(O)[C@@]4(C)[C@H](O)C[C@@H]3[C@@]2(C)C7)O[C@]12CCC(C)(C)O2`, the growth is 33.6% in the test on NCI-H23 lung; 20.7% with NCI-H226 lung; 27.8% in the test on NCI-H322M lung; -24.5% (active) in the test with HOP-62 NSCLC; 0.313% (active) with NCI-H460 lung; -4.69% (active) with HOP-92 NSCLC. In addition, the growth in the test on A549/ATCC NSCLC is 12.8%; with 786-0 renal, -25.3% (active); in the test with COLO 205 colon, -39.3% (active); with DU-145 prostate, 45.2%; in the test on K-562 leukemia, -7.07% (active); with MALME-3M melanoma, 38.8%. Also, the growth is -0.32% (active) in the test on MDA-MB-231 breast; -44.4% (active) with RXF 393 renal; 31.2% with SF-268 CNS; -63.4% (active) in the test with SF-295 CNS; 3.28% (active) with SF-539 CNS; 26.6% with UACC-257 melanoma. Also, the growth in the test on M14 melanoma is 8.26% (active).
